The campaign covered roughly 55,000 sequences. About 2,600 (4.7%) were called active. Cut-off read from the data, not from the text of the source: active = GI50 up to about 1.1 µM and inactive = higher. Not all results are given here. Results with a measured potency or affinity are listed apart.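 Protocol summary: plate cells (96-well), add compound at 5 concentrations, incubate 48 h, interpolate endpoints linearly. GI50 is the concentration that inhibits growth by half.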

The test has as its system OVCAR-4. Kind of test: NCI tumour cell line growth inhibition, 48 h.
Consider “[Bis(aminomethyl)tetramethylenesilane]dichloropaltinum(II), CHEMBL2146205”, for which the GI50 came to 59.8 µM.
For “[Bis(aminomethyl)tetramethylenesilane]tetrachloropaltinum(IV), CHEMBL2146189” the value was 19 µM.
For CISPLATIN, CHEMBL11359 the value was 1.49 µM; for “[Bis(aminomethyl)pentamethylenesilane]dichloropaltinum(II), CHEMBL2146202”, 5.46 µM.
For “cis-Bis[[(trimethylsilyl)methyl]amino]tetrachloroplatinum(IV), CHEMBL2146191” the value was 5.53 µM.
Substance “[Bis(aminomethyl)pentamethylenesilane]tetrachloropaltinum(IV), CHEMBL2146204” gave a GI50 of 18.6 µM.
The same measure for “[Bis(aminomethyl)dimethylsilane]tetrachloroplatinum(IV), CHEMBL2146190”: 18.8 µM; for “[Bis(aminomethyl)dimethylsilane]dichloroplatinum (II), CHEMBL2146201”: 45.8 µM.
The same measure for “[Bis(aminomethyl)ethylmethylsilane]tetrachloroplatinum(IV), CHEMBL2146192”: 10 µM; for “mu-(1,7-nanodiamine-N,N')bis-(cis-aminedichloroplatimum (II)), CHEMBL2146215”: 40.8 µM.
The same measure for “[Bis(aminomethyl)diethylsilane]tetrachloroplatinum(IV), CHEMBL2146203”: 14.7 µM.

These data come from ChEMBL document CHEMBL1201862, “PubChem BioAssay data set” (2004).
